Z-score and composite z-score data for eight compounds are collected here from PubChem BioAssay.

The structures appear in SMILES notation. The source made the active and inactive calls.

Assay [1] in a line: E. coli DRC41 culture turbidity changes, primary screen, E. coli filamentation inducer project, strain DRC41, OD650, 48 h (AID 1152).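 Also: E. coli MC1000 strain DRC41 lacking acrAB efflux pump and sulA.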 The settings on record: E. coli DRC41 (acrAB sulA), higher = more signal, called active from +8 up or from −8 down.
Assay [2] can be described thus: small-molecule binders of probe aLefty1, primary screen, biochemical, small-molecule microarray, 635/667 nm fluorescence (AID 1153).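 Also: score merges spot fluorescence with signal-to-noise ratio from the scanned slide images.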 The settings on record: higher = more signal.
Assay [3] can be described thus: PSAC antagonists in infected red cells, primary screen, cell-based, P. falciparum Indochina, OD700, 1 h (AID 1154). The settings on record: P. falciparum Indochina infected RBC osmotic lysis, higher = more signal, called active from +8 up or from −8 down.
Assay [4] in a line: PSAC antagonists in infected red cells, primary screen, cell-based, P. falciparum Indochina, OD700, 2 h (AID 1155).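 Also: lysis reports solute entry through the parasite surface anion channel PSAC; channel blockers reduce lysis of infected cells.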 The settings on record: P. falciparum Indochina infected erythrocytes, osmotic lysis OD700; higher = more signal, called active from +8 up or from −8 down.
The nature of assay [5]: osmotic lysis modulators in infected erythrocytes, primary screen, PSAC antagonist project, cell-based, P. falciparum Indochina, OD700, 3 h (AID 1156). The following applies: higher = more signal, called active from +8 up or from −8 down.
Assay [6] is described as follows: PSAC antagonists in infected red cells, primary screen, cell-based, P. falciparum Indochina, OD700, 18 h (AID 1157). The following applies: P. falciparum Indochina infected erythrocytes, osmotic lysis OD700, 18 h; higher = more signal, called active from +8 up or from −8 down.
Assay [7] is described as follows: modulators of S6 phosphorylation in cells, primary screen, cell-based, A549, cytoblot, luminescence, serum-stimulated (AID 1158).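 Also: serum-stimulated A549 lung adenocarcinoma cells; signal is phosphorylated S6 detected by cytoblot immunostaining with HRP secondary.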 The settings on record: A549 phospho-S6 cytoblot, 5 h, higher = more signal.
Assay [8] addresses NADPH oxidase 2 (Homo sapiens) (UniProt P04839). In words: NOX2-dependent H2O2 signal modulators, primary screen, NOX inhibitor project, cell-based, HEK293-NOX2, PMA-stimulated, Amplex Red fluorescence (AID 1159). Also: test concentration not given here. The settings on record: 45 min, higher = more signal, called active from +8 up or from −8 down.
In assay [9] the target is NADPH oxidase 4 (Homo sapiens) (UniProt Q9NPH5). As to the kind of experiment: NOX4-dependent H2O2 signal modulators, primary screen, NOX inhibitor project, cell-based, HEK293-NOX4, tetracycline-induced, Amplex Red fluorescence (AID 1160). The settings on record: 45 min, higher = more signal, called active from +8 up or from −8 down.
NADPH oxidase 4 (Homo sapiens), sequence (Q9NPH5 whole entry, looked up): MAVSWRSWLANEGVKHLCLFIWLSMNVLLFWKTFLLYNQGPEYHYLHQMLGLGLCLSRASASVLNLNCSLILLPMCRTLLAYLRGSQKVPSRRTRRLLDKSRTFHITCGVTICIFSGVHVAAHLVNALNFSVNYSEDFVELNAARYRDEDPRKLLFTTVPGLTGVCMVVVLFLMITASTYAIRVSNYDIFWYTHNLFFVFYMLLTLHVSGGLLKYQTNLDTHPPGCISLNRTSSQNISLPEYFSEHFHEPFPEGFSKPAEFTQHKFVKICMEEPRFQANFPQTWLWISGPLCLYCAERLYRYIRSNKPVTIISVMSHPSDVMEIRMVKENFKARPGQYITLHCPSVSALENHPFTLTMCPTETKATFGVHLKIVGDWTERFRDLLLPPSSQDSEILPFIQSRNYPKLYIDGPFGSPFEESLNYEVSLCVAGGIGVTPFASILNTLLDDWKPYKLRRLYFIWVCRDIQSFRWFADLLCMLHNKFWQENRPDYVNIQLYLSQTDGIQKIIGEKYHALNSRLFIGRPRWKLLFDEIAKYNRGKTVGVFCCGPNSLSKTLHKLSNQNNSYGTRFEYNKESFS
Assay [10] addresses NADPH oxidase 5 (Homo sapiens) (UniProt Q96PH1). As to the kind of experiment: NOX5-dependent H2O2 signal modulators, primary screen, NOX inhibitor project, cell-based, HEK293-NOX5, Amplex Red fluorescence (AID 1161). The following applies: HEK293-NOX5, ionomycin, 45 min, higher = more signal.
The nature of assay [11]: A549 cell viability effects, profiling panel, calcein-AM fluorescence, 48 h, basal (AID 1162). Also: test concentration not given here. The settings on record: higher = more signal.
Assay [12] in a line: adipocyte viability effects, profiling panel, cell-based, 3T3-L1 adipocytes, calcein-AM fluorescence, 48 h, basal (AID 1163). Also: test concentration not given here. The settings on record: 3T3-L1 adipocytes viability, higher = more signal.
Assay [13] can be described thus: HepG2 cell viability effects, profiling panel, calcein-AM fluorescence, 48 h, basal (AID 1164). Also: test concentration not given here. The settings on record: higher = more signal.
The nature of assay [14]: MM1S cell viability effects, profiling panel, calcein-AM fluorescence, 48 h, basal (AID 1165).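 Also: viability of MM1S multiple myeloma cells under basal unstimulated conditions; test concentration not given here.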 The settings on record: higher = more signal.
Assay [15] is described as follows: basal RPMI8226 viability, no added stimulus, profiling panel, cell-based, calcein-AM fluorescence, 48 h, PK04 Diversity Set (AID 1166).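 Also: cells grown under basal conditions without added stimulus; test concentration not given here.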 The following applies: RPMI8226 myeloma viability, higher = more signal.
A short description of assay [16]: basal HepG2 mitochondrial membrane potential changes, profiling panel, cell-based, JC-1 fluorescence, 24 h, 100 nL compound (AID 1167). Also: test concentration not given here. The settings on record: higher = more signal.
Assay [17] can be described thus: basal 3T3-L1 adipocyte mitochondrial potential changes, profiling panel, cell-based, JC-1 fluorescence, 3T3-L1 adipocytes, 24 h, 100 nL compound (AID 1168). Also: test concentration not given here. The settings on record: JC-1 mitochondrial fluorescence, higher = more signal, called active from +8 up or from −8 down.
Assay [18] is described as follows: basal RPMI8226 mitochondrial membrane potential changes, profiling panel, cell-based, JC-1 fluorescence, 24 h, 100 nL compound (AID 1169). Also: test concentration not given here. The following applies: RPMI8226 myeloma, JC-1 mitochondrial potential fluorescence, higher = more signal.
Assay [19] in a line: basal MM1S mitochondrial membrane potential changes, profiling panel, cell-based, JC-1 fluorescence, 24 h, 100 nL compound (AID 1170). Also: test concentration not given here. The settings on record: higher = more signal.
Assay [20] can be described thus: A549 lung cancer cell viability effects, profiling panel, resazurin fluorescence, 24 h, PK04 Diversity Set (AID 1171). Also: test concentration not given here. The settings on record: higher = more signal, called active from +8 up or from −8 down.

NADPH oxidase 2 (Homo sapiens), sequence (P04839 whole entry, looked up): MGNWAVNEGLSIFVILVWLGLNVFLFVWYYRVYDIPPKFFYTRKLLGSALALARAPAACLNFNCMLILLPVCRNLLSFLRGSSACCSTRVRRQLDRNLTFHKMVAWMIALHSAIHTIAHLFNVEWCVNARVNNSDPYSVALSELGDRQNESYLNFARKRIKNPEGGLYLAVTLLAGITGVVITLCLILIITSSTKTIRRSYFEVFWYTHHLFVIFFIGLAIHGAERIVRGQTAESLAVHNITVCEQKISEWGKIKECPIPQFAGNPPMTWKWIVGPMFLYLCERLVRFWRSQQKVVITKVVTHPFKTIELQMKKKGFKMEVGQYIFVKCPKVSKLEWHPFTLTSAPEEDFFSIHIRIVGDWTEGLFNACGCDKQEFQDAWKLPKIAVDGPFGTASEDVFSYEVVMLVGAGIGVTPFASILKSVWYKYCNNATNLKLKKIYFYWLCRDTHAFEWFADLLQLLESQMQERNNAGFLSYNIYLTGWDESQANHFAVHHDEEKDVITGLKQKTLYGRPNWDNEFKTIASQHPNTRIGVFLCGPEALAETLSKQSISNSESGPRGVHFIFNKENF
NADPH oxidase 5 (Homo sapiens), sequence (Q96PH1 whole entry, looked up): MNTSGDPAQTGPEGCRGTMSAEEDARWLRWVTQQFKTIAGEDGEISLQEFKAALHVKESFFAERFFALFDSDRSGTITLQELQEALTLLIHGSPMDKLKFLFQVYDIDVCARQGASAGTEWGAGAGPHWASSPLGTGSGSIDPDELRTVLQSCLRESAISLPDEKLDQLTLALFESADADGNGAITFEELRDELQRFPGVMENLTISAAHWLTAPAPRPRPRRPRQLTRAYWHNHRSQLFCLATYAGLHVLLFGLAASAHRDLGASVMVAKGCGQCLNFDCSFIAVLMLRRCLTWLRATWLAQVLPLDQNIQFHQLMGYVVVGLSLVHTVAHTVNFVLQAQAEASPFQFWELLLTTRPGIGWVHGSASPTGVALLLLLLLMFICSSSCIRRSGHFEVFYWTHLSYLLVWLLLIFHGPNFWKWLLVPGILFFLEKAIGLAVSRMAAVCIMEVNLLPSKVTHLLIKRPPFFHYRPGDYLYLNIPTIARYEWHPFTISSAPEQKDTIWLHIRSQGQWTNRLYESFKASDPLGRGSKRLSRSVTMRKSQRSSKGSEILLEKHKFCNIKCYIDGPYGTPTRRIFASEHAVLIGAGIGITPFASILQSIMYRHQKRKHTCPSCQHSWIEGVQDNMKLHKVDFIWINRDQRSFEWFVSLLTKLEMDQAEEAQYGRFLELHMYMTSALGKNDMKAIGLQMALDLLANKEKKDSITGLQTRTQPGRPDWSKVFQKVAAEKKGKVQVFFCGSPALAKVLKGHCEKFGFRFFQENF

With `COC(=O)C=CCCc1coc(C=CCNC(=O)OC)n1`, the z-score is -0.747 (inactive) in assay [1]; 1.78 (inactive) in assay [3]; 0.713 (inactive) in [4]; 1.13 (inactive) in assay [5]; 0.247 (inactive) in [6]; 0.41 in assay [7]. The z-score is 0.575 (inactive) in [8]; 0.532 (inactive) in [9]; 0.21 in [10]; -0.538 in assay [11]; 0.868 in assay [12]; -0.586 in assay [13]. Besides, the z-score was 0.585 in [14]; -2.19 in [15]; 0.0672 in [16]; -0.944 (inactive) in assay [17]; 0.073 in [18]; 0.681 in assay [19]. Also, in [20], the z-score was -1.18 (inactive). This compound yielded a composite z-score in assay [2] of 0.632.
As to `C#CCCCON=C1C[C@@H](O)[C@@H](O)[C@@H]2[C@@H]3C(=O)N(C(C)(C)C)C(=O)[C@@H]3CC[C@H]12`, the z-score in assay [1] was 0.233 (inactive); in assay [3] it was 3.84 (inactive); in assay [4], 0.371 (inactive); in assay [5] it was -0.342 (inactive); in assay [6], 0.204 (inactive); in assay [7], -0.162. Also, the z-score in assay [8] was -0.722 (inactive); in assay [9], 0.132 (inactive); in assay [10], 0.307; in assay [11] it was 0.053; in assay [12], -0.304; in assay [13] it was 0.673. Besides, the z-score is 0.505 in assay [14]; -0.413 in assay [15]; -0.161 in [16]; -0.505 (inactive) in assay [17]; 0.386 in assay [18]; -0.708 in assay [19]. In addition, in [20], the z-score is -0.496 (inactive). This compound also showed a composite z-score in assay [2] of 0.571.
In the case of `C=CC[C@@H]1C=C[C@H](ON=C(C)CCN2CCc3nc(-c4ccccc4)c(-c4ccccc4)cc3C2)[C@@H](CO)O1`, the z-score in assay [1] is 0.418 (inactive); in assay [3], 4.53 (inactive); in assay [4], 0.809 (inactive); in assay [5], 0.85 (inactive); in [6], 0.538 (inactive); in assay [7] it was -0.0288. Further, the z-score in assay [8] was -2.79 (inactive); in assay [9], -0.835 (inactive); in assay [10], -2.75; in assay [11], 2.2; in [12], 0.114; in assay [13], 2.31. For the same compound, the z-score in [14] was -2.36; in assay [15], -0.141; in [16], 3.86; in assay [17], -1.91 (inactive); in assay [18], 0.518; in assay [19], -1.17. In assay [20], the z-score is 0.548 (inactive). This compound also gave a composite z-score in assay [2] of 0.0446.
`COC(=O)[C@@H]1CC[C@H](C)[C@@H](c2ccc(C)cc2)N1C(=O)c1ccc(C=NOC[C@@H](C)[C@H](OCc2ccccc2)C(C)C)cc1`: the z-score in [1] is -1.07 (inactive); in assay [3], 1.25 (inactive); in assay [4], -1.62 (inactive); in assay [5], -0.467 (inactive); in assay [6], -1.35 (inactive); in assay [7] it was 2.57. The z-score is -1.28 (inactive) in assay [8]; -0.428 (inactive) in assay [9]; 0.388 in [10]; 0.188 in assay [11]; 0.903 in assay [12]; 2.13 in assay [13]. Besides, the z-score in assay [14] is -0.168; in assay [15], -0.0791; in assay [16], 1.6; in [17], -0.483 (inactive); in [18] it was -0.998; in [19], -1.01. Moreover, in assay [20], the z-score is -1.19 (inactive). The same compound yielded a composite z-score in assay [2] of -0.18.
In the case of `CCOC(=O)[C@H](Cc1ccccc1)NC(=O)CCC1CC(OC(=O)NCCc2ccc(F)cc2)CC2(CCCC(COC(=O)NCCc3ccccc3OC)O2)O1` (stereo not given in full), the z-score was -1.1 (inactive) in assay [1]; 0.425 (inactive) in assay [3]; 0.136 (inactive) in assay [4]; -0.106 (inactive) in assay [5]; 0.174 (inactive) in [6]; 0.392 in assay [7]. Also, the z-score in assay [8] is -0.106 (inactive); in assay [9], 0.151 (inactive); in [10] it was 0.294; in assay [11] it was -0.793; in assay [12], -0.702; in assay [13] it was 0.492. Also, the z-score in [14] was -2.99; in assay [15] it was -1.42; in assay [16], 0.723; in assay [17] it was 0.3 (inactive); in assay [18] it was 0.165; in assay [19], -1.02. Further, the z-score in assay [20] was -0.301 (inactive). In assay [2], this compound registered a composite z-score of -0.0075.
Turning to `CO[C@H]1COC(=O)[C@@H](C)COC(=O)[C@@H](OCc2ccccc2)C=C[C@@H]1C`, the z-score is -0.303 (inactive) in [1]; -0.347 (inactive) in [3]; 0.32 (inactive) in [4]; 0.328 (inactive) in assay [5]; -0.0659 (inactive) in assay [6]; -0.286 in assay [7]. For the same compound, the z-score in assay [8] is 0.237 (inactive); in [9] it was 0.566 (inactive); in assay [10] it was -0.609; in assay [11], -0.162; in [12], -0.197; in assay [13], 0.373. Also, the z-score in assay [14] was -0.112; in assay [15] it was 0.473; in assay [16], 0.485; in assay [17] it was 0.531 (inactive); in [18] it was 0.458; in [19], 0.0911. Further, in assay [20], the z-score is 0.39 (inactive). This compound showed a composite z-score in [2] of -0.235.
For `C#CCCCON=C1C[C@@H](O)[C@@H](O)[C@@H]2[C@@H]3C(=O)N(c4ccc(F)cc4F)C(=O)[C@@H]3CC[C@H]12`, the z-score in assay [1] was -1.41 (inactive); in [3], 1.04 (inactive); in assay [4], -1.22 (inactive); in [5], 1.13 (inactive); in [6], -1.41 (inactive); in assay [7] it was 0.27. In addition, the z-score in assay [8] is -0.76 (inactive); in [9], 0.615 (inactive); in assay [10], 0.306; in assay [11] it was 1.14; in assay [12], -0.0377; in assay [13], -0.123. Also, the z-score was 0.324 in assay [14]; 0.116 in assay [15]; 0.769 in [16]; -0.229 (inactive) in assay [17]; -0.0797 in [18]; -1.25 in assay [19]. Also, the z-score in assay [20] was 0.705 (inactive). The composite z-score in [2] was -0.193.
Regarding `CCOC(=O)[C@H](Cc1ccccc1)NC(=O)CCC1CC(OC(=O)NCCc2ccc(F)cc2)CC2(CCCC(COC(=O)NCC3CCCCC3)O2)O1` (stereo not given in full), the z-score in assay [1] was 1.08 (inactive); in assay [3], -0.0955 (inactive); in assay [4], 0.672 (inactive); in assay [5], 0.753 (inactive); in [6] it was 0.416 (inactive); in assay [7], 0.681. For the same compound, the z-score in assay [8] was 0.102 (inactive); in assay [9], 1.12 (inactive); in assay [10], 0.0102; in [11] it was 1.35; in assay [12] it was -0.78; in assay [13], 0.901. The z-score in assay [14] is -3.14; in assay [15], 0.219; in [16], 0.809; in [17] it was 0.367 (inactive); in [18], -0.0221; in assay [19], -1.29. In [20], the z-score was 0.384 (inactive). This compound came in with a composite z-score in assay [2] of -0.0536.
